Tests used:
[1] = molecular target: T1, Serine/threonine-protein kinase TBK1 (Homo sapiens) (UniProt Q9UHD2); details: at 10 µM
T1 sequence (whole entry): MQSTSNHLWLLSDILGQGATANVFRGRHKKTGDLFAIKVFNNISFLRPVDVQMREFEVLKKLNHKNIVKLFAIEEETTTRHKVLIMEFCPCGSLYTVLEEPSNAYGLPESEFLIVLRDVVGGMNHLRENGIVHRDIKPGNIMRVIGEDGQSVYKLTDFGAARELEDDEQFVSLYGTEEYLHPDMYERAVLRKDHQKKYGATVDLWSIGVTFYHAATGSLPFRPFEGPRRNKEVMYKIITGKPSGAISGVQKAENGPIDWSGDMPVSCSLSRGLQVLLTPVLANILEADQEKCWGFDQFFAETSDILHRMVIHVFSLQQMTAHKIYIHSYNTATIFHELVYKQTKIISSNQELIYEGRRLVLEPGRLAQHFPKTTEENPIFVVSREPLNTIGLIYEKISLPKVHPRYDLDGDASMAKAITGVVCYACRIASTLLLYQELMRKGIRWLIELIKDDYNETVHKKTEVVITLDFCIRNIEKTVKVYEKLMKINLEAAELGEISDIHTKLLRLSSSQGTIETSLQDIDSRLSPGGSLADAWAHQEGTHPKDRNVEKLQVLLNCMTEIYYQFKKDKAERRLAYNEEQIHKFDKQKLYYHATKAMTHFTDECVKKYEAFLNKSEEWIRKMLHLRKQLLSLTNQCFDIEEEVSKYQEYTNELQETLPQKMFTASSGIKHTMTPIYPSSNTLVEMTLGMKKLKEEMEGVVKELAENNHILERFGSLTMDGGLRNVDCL

[2] = molecular target: T2, TGF-beta receptor type-1 (Homo sapiens) (UniProt P36897); details: at 1 µM
T2 sequence (whole entry): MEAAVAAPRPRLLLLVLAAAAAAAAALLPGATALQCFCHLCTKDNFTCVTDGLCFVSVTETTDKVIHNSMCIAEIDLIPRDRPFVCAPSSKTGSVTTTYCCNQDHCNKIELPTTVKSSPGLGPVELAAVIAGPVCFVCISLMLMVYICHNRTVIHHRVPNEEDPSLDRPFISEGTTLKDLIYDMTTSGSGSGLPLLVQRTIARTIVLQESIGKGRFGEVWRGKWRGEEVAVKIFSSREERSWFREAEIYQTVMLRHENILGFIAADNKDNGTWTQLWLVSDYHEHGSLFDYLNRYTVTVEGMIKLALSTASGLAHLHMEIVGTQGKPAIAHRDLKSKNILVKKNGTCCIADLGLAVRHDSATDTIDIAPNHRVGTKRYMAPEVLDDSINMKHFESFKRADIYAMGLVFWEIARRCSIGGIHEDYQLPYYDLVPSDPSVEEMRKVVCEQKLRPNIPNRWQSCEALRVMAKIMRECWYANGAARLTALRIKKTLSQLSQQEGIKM

[3] = molecular target: T2, TGF-beta receptor type-1 (Homo sapiens); details: at 10 µM
[4] = molecular target: Insulin-like growth factor 1 receptor (Homo sapiens) (UniProt P08069); details: at 1 µM
[5] = molecular target: Insulin-like growth factor 1 receptor (Homo sapiens) (UniProt P08069); details: at 10 µM
[6] = molecular target: T3, Inhibitor of nuclear factor kappa-B kinase subunit alpha (Homo sapiens) (UniProt O15111); details: at 1 µM
T3 sequence (whole entry): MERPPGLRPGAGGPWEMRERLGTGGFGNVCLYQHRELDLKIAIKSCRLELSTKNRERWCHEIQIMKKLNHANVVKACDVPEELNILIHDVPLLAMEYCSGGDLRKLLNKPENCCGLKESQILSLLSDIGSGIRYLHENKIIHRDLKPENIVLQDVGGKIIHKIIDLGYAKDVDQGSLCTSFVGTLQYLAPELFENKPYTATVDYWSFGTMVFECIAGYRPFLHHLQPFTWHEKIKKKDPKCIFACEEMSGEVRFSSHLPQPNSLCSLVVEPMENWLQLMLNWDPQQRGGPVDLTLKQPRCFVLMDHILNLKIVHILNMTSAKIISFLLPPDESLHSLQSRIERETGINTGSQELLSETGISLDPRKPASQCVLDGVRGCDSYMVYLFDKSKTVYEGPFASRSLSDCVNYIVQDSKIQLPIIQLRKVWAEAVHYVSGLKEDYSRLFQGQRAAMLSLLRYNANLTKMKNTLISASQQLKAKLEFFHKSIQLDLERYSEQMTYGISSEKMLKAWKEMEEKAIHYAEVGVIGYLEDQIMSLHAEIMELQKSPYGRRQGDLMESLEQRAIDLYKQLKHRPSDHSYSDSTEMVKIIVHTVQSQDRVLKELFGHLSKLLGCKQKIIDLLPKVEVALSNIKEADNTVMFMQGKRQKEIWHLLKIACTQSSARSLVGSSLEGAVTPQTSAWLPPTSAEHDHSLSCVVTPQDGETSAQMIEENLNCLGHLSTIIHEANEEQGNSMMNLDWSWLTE

[7] = molecular target: T3, Inhibitor of nuclear factor kappa-B kinase subunit alpha (Homo sapiens); details: at 10 µM
[8] = molecular target: T4, Inhibitor of nuclear factor kappa-B kinase subunit beta (Homo sapiens) (UniProt O14920); details: at 1 µM
T4 sequence (whole entry): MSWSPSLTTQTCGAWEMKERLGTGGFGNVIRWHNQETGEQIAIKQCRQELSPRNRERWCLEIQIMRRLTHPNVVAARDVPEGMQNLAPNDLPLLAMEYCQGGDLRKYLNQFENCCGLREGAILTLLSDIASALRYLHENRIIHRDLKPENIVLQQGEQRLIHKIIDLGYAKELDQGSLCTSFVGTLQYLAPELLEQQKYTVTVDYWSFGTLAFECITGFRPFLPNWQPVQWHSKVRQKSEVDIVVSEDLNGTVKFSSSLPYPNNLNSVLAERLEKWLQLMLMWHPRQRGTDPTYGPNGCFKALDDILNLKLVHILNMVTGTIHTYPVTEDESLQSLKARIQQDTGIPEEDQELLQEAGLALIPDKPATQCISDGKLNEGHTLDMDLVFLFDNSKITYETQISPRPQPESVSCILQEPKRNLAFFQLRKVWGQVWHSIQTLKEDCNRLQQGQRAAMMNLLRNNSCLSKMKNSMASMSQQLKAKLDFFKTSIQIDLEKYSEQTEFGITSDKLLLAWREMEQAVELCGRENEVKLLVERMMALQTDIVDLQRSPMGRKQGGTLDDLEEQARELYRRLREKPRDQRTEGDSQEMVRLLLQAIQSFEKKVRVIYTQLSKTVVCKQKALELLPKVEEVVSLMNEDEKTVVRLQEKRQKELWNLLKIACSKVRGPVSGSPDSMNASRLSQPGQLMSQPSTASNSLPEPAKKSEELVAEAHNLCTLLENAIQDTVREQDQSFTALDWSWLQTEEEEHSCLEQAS

[9] = molecular target: T4, Inhibitor of nuclear factor kappa-B kinase subunit beta (Homo sapiens); details: at 10 µM
[10] = molecular target: Insulin receptor (Homo sapiens) (UniProt P06213); details: at 1 µM
Chain of Insulin receptor (Homo sapiens) (P06213 28-758 limits assumed): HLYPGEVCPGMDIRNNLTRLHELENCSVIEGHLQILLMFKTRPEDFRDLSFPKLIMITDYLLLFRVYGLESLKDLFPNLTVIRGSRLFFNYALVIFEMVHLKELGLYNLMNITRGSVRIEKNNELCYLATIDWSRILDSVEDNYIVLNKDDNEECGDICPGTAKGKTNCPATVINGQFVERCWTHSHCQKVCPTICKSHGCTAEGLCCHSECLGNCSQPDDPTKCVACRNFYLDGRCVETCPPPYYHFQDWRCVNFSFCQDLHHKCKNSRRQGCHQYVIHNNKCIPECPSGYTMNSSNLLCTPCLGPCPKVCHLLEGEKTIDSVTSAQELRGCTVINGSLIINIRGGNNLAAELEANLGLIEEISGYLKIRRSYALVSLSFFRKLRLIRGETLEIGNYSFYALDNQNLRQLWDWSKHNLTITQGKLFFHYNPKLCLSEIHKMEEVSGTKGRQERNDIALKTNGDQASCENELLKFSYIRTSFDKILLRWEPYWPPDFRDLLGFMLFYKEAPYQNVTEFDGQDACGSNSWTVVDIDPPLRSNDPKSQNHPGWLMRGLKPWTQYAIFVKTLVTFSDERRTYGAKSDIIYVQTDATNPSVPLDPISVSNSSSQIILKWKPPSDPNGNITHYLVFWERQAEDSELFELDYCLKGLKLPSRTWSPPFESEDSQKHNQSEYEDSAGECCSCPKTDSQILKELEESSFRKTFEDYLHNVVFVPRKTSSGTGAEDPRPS
Chain of Insulin receptor (Homo sapiens) (P06213 763-1382 limits assumed): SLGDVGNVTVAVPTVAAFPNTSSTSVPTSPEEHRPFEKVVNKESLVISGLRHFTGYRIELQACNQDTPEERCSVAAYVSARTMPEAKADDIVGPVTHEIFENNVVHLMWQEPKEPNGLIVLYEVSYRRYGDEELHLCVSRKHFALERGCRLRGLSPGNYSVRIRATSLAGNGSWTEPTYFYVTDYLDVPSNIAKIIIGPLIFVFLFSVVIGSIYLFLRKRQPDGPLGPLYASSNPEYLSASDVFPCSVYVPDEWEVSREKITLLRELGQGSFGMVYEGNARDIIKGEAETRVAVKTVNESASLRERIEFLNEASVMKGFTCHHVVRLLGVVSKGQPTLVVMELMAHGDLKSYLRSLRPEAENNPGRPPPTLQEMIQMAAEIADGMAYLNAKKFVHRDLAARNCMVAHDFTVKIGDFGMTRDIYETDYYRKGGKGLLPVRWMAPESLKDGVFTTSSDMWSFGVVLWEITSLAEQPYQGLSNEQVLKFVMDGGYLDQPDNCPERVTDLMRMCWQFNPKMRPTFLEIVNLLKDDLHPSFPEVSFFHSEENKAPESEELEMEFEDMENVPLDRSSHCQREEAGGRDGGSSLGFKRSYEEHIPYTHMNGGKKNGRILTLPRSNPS

Chain of Insulin-like growth factor 1 receptor (Homo sapiens) (P08069 31-736 limits assumed): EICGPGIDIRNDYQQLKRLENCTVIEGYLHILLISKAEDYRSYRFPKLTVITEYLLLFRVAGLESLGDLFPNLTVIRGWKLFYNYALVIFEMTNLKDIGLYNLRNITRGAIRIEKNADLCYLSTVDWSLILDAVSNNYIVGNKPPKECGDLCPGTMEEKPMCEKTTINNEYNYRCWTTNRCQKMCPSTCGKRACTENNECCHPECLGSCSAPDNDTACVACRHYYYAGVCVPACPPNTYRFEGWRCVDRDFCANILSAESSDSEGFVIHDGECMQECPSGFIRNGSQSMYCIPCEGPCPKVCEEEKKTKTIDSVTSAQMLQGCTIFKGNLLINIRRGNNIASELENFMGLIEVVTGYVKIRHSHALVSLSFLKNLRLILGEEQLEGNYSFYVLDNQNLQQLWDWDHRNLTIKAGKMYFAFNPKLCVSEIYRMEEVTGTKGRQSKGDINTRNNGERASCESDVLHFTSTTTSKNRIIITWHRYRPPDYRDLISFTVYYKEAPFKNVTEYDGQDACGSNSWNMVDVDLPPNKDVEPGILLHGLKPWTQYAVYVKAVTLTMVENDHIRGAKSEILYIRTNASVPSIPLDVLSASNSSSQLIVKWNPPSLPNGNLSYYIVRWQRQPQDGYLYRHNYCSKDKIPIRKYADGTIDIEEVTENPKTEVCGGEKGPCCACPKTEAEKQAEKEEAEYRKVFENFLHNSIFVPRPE
Chain of Insulin-like growth factor 1 receptor (Homo sapiens) (P08069 741-1367 limits assumed): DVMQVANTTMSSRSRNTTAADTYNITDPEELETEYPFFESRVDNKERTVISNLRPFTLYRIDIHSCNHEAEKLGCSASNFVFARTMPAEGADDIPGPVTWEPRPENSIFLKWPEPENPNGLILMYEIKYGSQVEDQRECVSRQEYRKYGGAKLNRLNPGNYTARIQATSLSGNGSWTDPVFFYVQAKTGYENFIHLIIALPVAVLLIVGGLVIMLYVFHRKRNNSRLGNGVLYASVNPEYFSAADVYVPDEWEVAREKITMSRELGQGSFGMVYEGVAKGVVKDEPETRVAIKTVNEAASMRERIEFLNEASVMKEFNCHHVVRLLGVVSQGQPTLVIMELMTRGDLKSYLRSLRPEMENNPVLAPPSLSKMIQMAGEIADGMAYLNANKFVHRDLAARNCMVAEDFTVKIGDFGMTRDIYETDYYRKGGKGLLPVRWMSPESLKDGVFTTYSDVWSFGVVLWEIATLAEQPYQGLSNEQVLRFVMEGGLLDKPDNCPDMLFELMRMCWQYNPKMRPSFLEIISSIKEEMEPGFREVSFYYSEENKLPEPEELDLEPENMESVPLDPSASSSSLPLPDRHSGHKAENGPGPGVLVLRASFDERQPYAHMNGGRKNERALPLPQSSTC

Structure (SMILES): Oc1c2ccccc2c2c3c(cccc13)N=N2
- residual activity [1]: 11%
- residual activity [2]: 88%
- residual activity [3]: 74%
- residual activity [4]: 92%
- residual activity [5]: 49%
- residual activity [6]: 57%
- residual activity [7]: 21%
- residual activity [8]: 78%
- residual activity [9]: 43%
- residual activity [10]: 81%

— ChEMBL document CHEMBL2218924, “A broad activity screen in support of a chemogenomic map for kinase signalling research and drug discovery” (Biochem J, 2013)
